Source: PubChem BioAssay (National Center for Advancing Translational Sciences (NCATS))
This is one part of a sample in which hits are shown more often than they occur.
TDP1 cell CPT: qHTS for Inhibitors of human tyrosyl-DNA phosphodiesterase 1 (TDP1): qHTS in cells in presence of CPT; chicken DT40 Tdp1-/-;hTDP1 cells + 20 nM CPT, ATP luminescence, 48 h; Potency, µM (highest dose often 46.2 µM), without a hit: at the highest dose activity change, negative = growth inhibition, actives largely listed as inhibitors; 420,000 compounds, 12% hits; AID 686979, 2013; further: potency means the concentration at half of the fitted maximal effect; nearly all actives have a fitted effect of over 55% in size
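Chicken DT40 Tdp1-/- cells complemented with human TDP1, 400 cells/well, exposed to compounds plus 20 nM camptothecin for at least 48 h at 37 C; viability read as ATP content by CellTiter-Glo luminescence.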
IL1B secr inh: qHTS for Inhibitors of Inflammasome Signaling: IL-1-beta AlphaLISA Primary Screen; activity change, % at 57.5 µM; 360,000 compounds, 4.7% hits; THP-1 LPS/ATP IL-1B secretion, AlphaLISA, 16 h; hits give low values; in the data active means activity change below about -50%; inconclusive means mostly about -30% to -49%
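THP-1 cells pretreated 1 hr with compounds (up to 57.5 uM final), then stimulated with LPS (250 ng/mL final) plus ATP (1.25 mM final); secreted IL-1B measured by AlphaLISA after 16 hr, decreased signal indicating inhibition.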
HT1080 IDH1KD tx: qHTS for induction of synthetic lethality in tumor cells producing 2HG: qHTS for the HT-1080-IDH1KD cell line; Potency, µM (series often up to 46.1 µM), without a hit: top-dose activity, negative = toxicity, most hits filed as cytotoxic; HT-1080 IDH1 knockdown viability, ATP luminescence, 48 h; 360,000 compounds, 2% hits; AID 686971, 2013;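 further: potency means the concentration at half of the fitted maximal effect; 0% = DMSO wells and -100% = cell-free medium wells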
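After a 2 h attachment period, IDH1KD HT-1080 cells took pin-transferred compound for 48 h at 37 °C; ATP-based luminescence after 10 min room-temperature reagent incubation reported viability.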
12-LOX inh: Primary qHTS assay for inhibitors of human arachidonate 12S-lipoxygenase (ALOX12): Round 2; Polyunsaturated fatty acid lipoxygenase ALOX12 (Homo sapiens), P18054; 580,000 compounds, 1.1% hits; purified 12hLO, xylenol orange hydroperoxide absorbance; Potency, µM (top dose mostly 108 µM), for inactives: at the top dose activity change, negative = inhibition, most hits filed as inhibitors; further: potency means the concentration at half of the fitted maximal effect
Target sequence (P18054 whole entry, looked up): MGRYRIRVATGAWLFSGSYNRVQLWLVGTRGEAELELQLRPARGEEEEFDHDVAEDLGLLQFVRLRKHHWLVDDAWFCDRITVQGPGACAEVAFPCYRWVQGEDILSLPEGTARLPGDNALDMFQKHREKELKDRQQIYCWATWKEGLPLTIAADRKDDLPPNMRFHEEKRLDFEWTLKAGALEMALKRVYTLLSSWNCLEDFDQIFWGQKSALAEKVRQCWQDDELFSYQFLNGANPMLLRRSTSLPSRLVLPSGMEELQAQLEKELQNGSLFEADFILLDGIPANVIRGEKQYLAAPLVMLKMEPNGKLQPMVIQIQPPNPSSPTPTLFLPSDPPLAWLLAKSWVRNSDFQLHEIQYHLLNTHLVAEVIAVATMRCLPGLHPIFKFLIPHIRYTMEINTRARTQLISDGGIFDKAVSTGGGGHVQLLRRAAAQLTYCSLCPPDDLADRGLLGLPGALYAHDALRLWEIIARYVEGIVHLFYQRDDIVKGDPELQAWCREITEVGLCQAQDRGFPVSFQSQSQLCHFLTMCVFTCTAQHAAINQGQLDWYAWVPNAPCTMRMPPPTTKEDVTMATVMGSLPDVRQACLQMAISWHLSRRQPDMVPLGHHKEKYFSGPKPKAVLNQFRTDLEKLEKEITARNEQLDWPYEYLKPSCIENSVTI
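Hydroperoxide product was detected by ferrous iron/xylenol orange as the 573 to 405 nm absorbance ratio. Arachidonic acid at 40 uM (final) was turned over for 30 min at room temperature by 150 nM human 12hLO, pH 7.0 Hepes buffer, after 15 min compound preincubation.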
HT1080NT lethal: qHTS for induction of synthetic lethality in tumor cells producing 2HG: qHTS for the HT-1080-NT fibrosarcoma cell line; HT-1080-NT fibrosarcoma viability, CellTiter-Glo ATP luminescence, 48 h; Potency, µM (top dose mostly 46.1 µM), inactives show at the top dose activity, negative = less viability, actives largely listed as cytotoxic; 360,000 compounds, 1.6% hits;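 further: NT is the 2HG producing partner of a matched IDH1 knockdown line; potency means the concentration at half of the fitted maximal effect; 0% = DMSO-treated cells and -100% = media-only wells without cells; nearly all actives have a fitted effect of over 55% in size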
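HT-1080-NT; 750 cells/well; 5% FBS RPMI; 48 h compound, 37 degrees C; CellTiter-Glo luminescence; curve fitting and curve-class assignment.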
DT40 TDP1 no CPT: qHTS for Inhibitors of human tyrosyl-DNA phosphodiesterase 1 (TDP1): qHTS in cells in absence of CPT | 420,000 compounds, 15% hits | Potency, µM (titrated, usually from 46.2 µM), for the others: at the top dose activity change, negative = growth inhibition, actives largely listed as inhibitors | DT40 Tdp1-/- hTDP1 cells, no CPT, ATP luminescence, 48 h; further: potency means the concentration at half of the fitted maximal effect; nearly all actives have a fitted effect of over 55% in size
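Compound effects on proliferation are scored in DT40 Tdp1-/-;hTDP1 cells in the absence of CPT. ATP levels (CellTiter-Glo luminescence) are recorded after a ≥48 hr, 37 °C incubation.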
Active calls of the source: *; ? = inconclusive; . = no result given; [ ] = another dose, or the depositor's remark. Unless noted, the call rests on the fitted dose curve; in most records, active means well fitted curve in the direction sought with a large enough effect; inconclusive means small, poorly fitted or top-dose-only effect, or another doubt; inactive means no such curve, though single readings can be large; an effect the other way counts as inactive or inconclusive. Unless noted, on the % scale 0 is the no-effect control and ±100 the full control effect.

SMILES	TDP1 cell CPT	IL1B secr inh	HT1080 IDH1KD tx	12-LOX inh	HT1080NT lethal	DT40 TDP1 no CPT
C=CCN(CC=C)Cc1cc(=O)oc2cc(C)cc(C)c12	?	25	-10%	?	-4%	?
O=C(c1cccs1)N1CCc2nc(OCC3CC3)ccc2C1	.	.	.	10%	.	.
Cc1ccccc1-c1noc(CSc2nc3ccccc3[nH]2)n1	18µM*	.	.	-20%	.	6.5µM*
COc1cccc(/C=N/Nc2ccc([N+](=O)[O-])cn2)c1O	3.3µM*	-76*	1.2µM*	4%	0.65µM*	2.9µM*
COc1cccc(C#CC2=CC(=O)CC(C)(C)C2)c1	5.8µM*	.	?	-22%	-28%	2.9µM*
CCCc1cc(=O)oc2cc(O[C@@H]3O[C@H](CO)[C@@H](O)[C@H](O)[C@H]3O)ccc12	-19%	-17	-6%	-2%	2%	-35%
COc1ccc2cc(C(=O)NCC(C)C)c(C)nc2c1	.	.	.	2%	.	.
Nc1ccc(C(=O)Nc2ccc(NC(=O)c3ccco3)c(O)c2)cc1	?	-20	1%	9%	4%	16µM*
COc1cccc(/C=N/NC(=O)C(C)n2nc(C)c([N+](=O)[O-])c2C)c1O (stereo not given)	0.92µM*	37	?	2%	-27%	1µM*
CSCC[C@H](NC(=O)N1C[C@H]2C[C@@H](C1)c1cccc(=O)n1C2)C(=O)Nc1ccc(NC(C)=O)cc1	-7%	-23	-1%	9%	2%	-5%
CN(Cc1c(C(=O)N/N=C/c2cccc(O)c2)nnn1-c1nonc1N)C1CCCCC1	-8%	-1	0%	4%	0%	-11%
CCC(C)c1ccccc1N1CC(C(=O)NCCC2=CCCCC2)CC1=O (stereo not given)	18µM*	-3	1%	393%	-2%	16µM*
CCn1c(=S)[nH]c2cc(S(=O)(=O)N3CCCCC3)ccc21	?	-28	-19%	-28%	?	13µM*
COc1ccccc1NC(=O)N1CCCC1c1nncn1-c1ccccc1 (stereo not given)	.	.	.	45%	.	.
COc1ccccc1C1C=C(c2ccc(Cl)cc2)Nc2nc(-c3ccc(Cl)cc3)nn21 (stereo not given)	16µM*	.	.	?	.	?
CCN1CCN(C2CCCCC2NS(=O)(=O)c2ccccc2)CC1 (stereo not given)	-6%	26	-3%	0%	-2%	20%
COc1cccc(C(=O)Oc2ccccc2/C=C\C(=O)c2cc3ccccc3o2)c1	6.5µM*	-95*	21µM*	-29%	18µM*	4.6µM*
CC(CNC(=O)c1sc2ncccc2c1-n1cccc1)c1ccccc1 (stereo not given)	?	.	.	4%	.	26µM*
Cc1cc(-c2csc(NC(=O)c3ccc(=O)[nH]c3)n2)c(C)n1Cc1ccco1	-7%	38	-2%	10%	1%	?
O=C(NNC(=O)c1cccnc1SCc1cccc([N+](=O)[O-])c1)c1ccccn1	4.6µM*	35	?	7%	?	2.6µM*
Cc1cc(OCC(=O)O)c(C)c2c1CC[C@@H]([C@H](C)C(=O)NCc1ccccc1)C2	.	.	.	-3%[176 µM]	.	.
CN(C)CCCNc1oc(-c2ccccc2F)nc1C#N	.	.	.	-20%	.	.
O=C(Cc1ccc(S(=O)(=O)N2CCOCC2)s1)N(Cc1ccccc1)c1ccccc1	?	-7	5%	-8%	4%	21µM*
O=C(C[C@@H]1C/C=C\CCCC(=O)OC[C@@H]2CCCN2C1=O)N[C@H](CO)Cc1ccccc1	4%	1	11%	-21%	14%	-8%
